# In PubChem BioAssay AID827 (SRMLSC, 2007):
# About 1,700 (1.2%) of roughly 140,000 compounds were called active. Many of the other results were omitted from the sample, so actives are more common in it than they were. Values without a mark were called inactive.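 Rule for the calls: active = viability at or below a set limit, 4 SD under the median of all tested compounds (cut at about 3.7% in these data); inactive = the rest.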
# Test: growth suppression of PTEN-null HCT116, primary screen, cell-based, CellTiter-Glo (AID 827);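 note: PTEN knockout HCT116 line with beta catenin targeted HCT116 as companion control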
# Conditions: 60 h, at 10 µM, active compounds read low
row,SMILES,viability
1,COc1cccc2cc(C(=O)N(C)C)c(=O)oc12,1.64% (active)
2,N=C(N)SCc1cccc2ccccc12,87.8%
3,CC(=O)c1c(N2CCN(c3ccc(F)cc3)CC2)nc(=S)n(-c2ccccc2)c1C,93%
4,COc1ccc2nc(Nc3nc4ccc(NC(C)=O)cc4s3)sc2c1,1.64% (active)
5,O=C(/C=C/c1ccccc1[N+](=O)[O-])NCC1CCCO1 (configuration not stated),102%
6,OCCCN1c2ccccc2Nc2nnc(-c3ccccc3)cc21,53.1%
7,CC(=O)NCCC(=O)Nc1nc(C)c(Cc2ccc3c(c2)OCO3)s1,99.8%
8,O=C(CN1CCN(S(=O)(=O)c2ccc(Br)cc2)CC1)Nc1ccccc1C(=O)c1ccccc1,64.5%
9,O=C(NCCc1ccccn1)c1cc(-c2ccc(Cl)cc2)nc2ccccc12,98.1%
10,O=C(c1c(Cl)nc2sccn12)N1CCCc2ccccc21,81.7%
11,O=C(NNc1c2ccccc2nc2ccccc12)c1cc2ccccc2cc1O,2.39% (active)
12,Cc1coc2c(O)cc3c(c12)OC1(N2CCCCC2)C(=O)NCCCC31 (configuration not stated),2.96% (active)
13,COC(=O)Cc1csc(/N=C/c2c(O)n(-c3cccc(C(F)(F)F)c3)c(=O)c3ccccc23)n1,47.7%
14,CCCNC(=O)OC[C@H]1O[C@H](CCO/N=C/[C@@H](NS(=O)(=O)c2ccc(C)cc2)[C@H](C)/C=C/CC(=O)OC)C=C[C@@H]1Oc1ccc(OC)cc1,0.23% (active)
15,O=[N+]([O-])c1ccc(N2CCN(S(=O)(=O)c3ccccc3)CC2)cc1N1CCc2ccccc2C1,89.4%
16,O=C(CC1SC(=Nc2ccccc2)N(Cc2ccccn2)C1=O)Nc1cccc(Cl)c1 (configuration not stated),76.2%
17,CC(=O)c1cc(-c2ccccc2)n(CCC(=O)NC2CCCCCC2)c1C,74.8%
18,O=C(/C=C/c1ccccc1)c1ccccc1O,83.3%
19,Cc1ccc(C)c2[nH]c(=O)c(CCNC(=O)c3cccs3)cc12,85.5%
20,NC1=NN(c2cccc(C(=O)O)c2)C(=O)C1,104%
21,COC(=O)N/N=C/c1ccc(-c2ccc(Cl)c(Cl)c2)o1,68.4%
22,CC(C)(C)CC(C)(C)NCC(O)COCCOc1ccc(Br)cc1 (configuration not stated),1.74% (active)
23,Cc1ccc(C)c(NC(=S)NCC(c2cccnc2)N2CCOCC2)c1 (configuration not stated),92.3%

row,SMILES,viability
1,O=C(NCCc1ccccc1)C1CCC(Cn2c(=O)c3ccccc3n(Cc3cccnc3)c2=O)CC1 (configuration not stated),63.7%
2,O=C(Nc1c2c(nc3ccccc13)CCCC2)c1ccccc1Br,86.9%
3,Cc1cccc(C)c1NC(=O)C(c1ccccc1)N1CC(=O)Nc2ccccc21 (configuration not stated),66%
4,COC(=O)CN1C(=O)C(O)=C(C(C)=O)C1c1ccc([N+](=O)[O-])cc1 (configuration not stated),96.7%
5,CSCCC(NC(=O)COc1ccccc1)C(=O)Nc1ccc(C)cc1 (configuration not stated),96.1%
6,CCO/N=C(/C)c1c(O)cc(-c2ccccc2)n(-c2ccccc2)c1=O,103%
7,O=C1CCCC2=C1C(c1ccccc1)n1c(s/c(=C/c3cccc(F)c3)c1=O)=N2 (configuration not stated),80.9%
8,O=C1OC(c2ccc(Cl)cc2)=N/C1=C\c1cccnc1,90.6%
9,CC(=O)N1CCN(c2cccc(C)c2C)CC1,98%
10,O=C(c1cccs1)N1CCN(Cc2ccc3c(c2)OCO3)CC1,94.4%
11,CCC(CC)C(=O)N1CC(=O)Nc2ccc(Br)cc2C1c1ccccc1 (configuration not stated),71.6%
12,COc1ccccc1N1CCN(C(=O)CN(Cc2ccc(Cl)cc2)S(C)(=O)=O)CC1,68.5%
13,O=C(NNc1ccccc1Cl)C(O)(c1cccc(C(F)(F)F)c1)c1cccc(C(F)(F)F)c1,1.89% (active)
14,Cc1ccc2sc(NNC(=O)c3ccc4c(c3)OCCO4)nc2c1C,68.3%
15,COC(=O)Cc1ccc(NC(=S)NCc2ccc(Cl)cc2)cc1,83.4%
16,O=C(Cn1cnc2ccccc21)N/N=C/c1ccco1,97.9%
17,CC(CNc1ccc([N+](=O)[O-])c2cccnc12)Nc1c([N+](=O)[O-])cc(C(F)(F)F)cc1[N+](=O)[O-] (configuration not stated),62.8%
18,N=c1c2c(-c3ccccc3)c(-c3ccccc3)n(Cc3ccccc3)c2ncn1CCCO,1.76% (active)
19,CCOC(=O)/C(N=Nc1cc(C(=O)O)cc(C(=O)O)c1)=C(\O)CCl,101%
20,Cc1ccc(C(=O)/C=C/Nc2ccc(S(=O)(=O)Nc3onc(C)c3C)cc2)cc1,92.7%
21,CCOc1cc(N2CCOCC2)c(OCC)cc1NC(=O)COc1cccc2cccnc12,3.59% (active)
22,O=C(/C=C/Sc1ncn[nH]1)c1ccc(Cl)cc1,2.52% (active)
23,COC(=O)c1ccc(C(=O)OC)c(NC(=S)N2CCN(c3cc(Cl)ccc3C)CC2)c1,90.3%

row,SMILES,viability
1,COc1ccc(C(CCNCc2ccccc2F)c2ccc(F)cc2)cc1 (configuration not stated),10.1%
2,C=CCNC(=S)NNC(=O)c1ccc(Br)o1,94.9%
3,O=[N+]([O-])c1ccc(C=Nc2ccc(Cl)cc2Cl)s1,2.41% (active)
4,O=[N+]([O-])c1c(NCCO)cc(Sc2nc3ccccc3s2)c2nonc12,1.48% (active)
5,CCCC(O)(CCC)C(=O)NN(C(=O)CCl)c1cccc(C)c1,32.7%
6,CC(=O)c1c(C)[nH]c(C(=O)OCC(=O)Nc2sc3c(c2C#N)CCCC3)c1C,66.9%
7,O=C(O)C1CC(=O)N(Cc2cccnc2)C1 (configuration not stated),100%
8,CCC(C)(NC(=O)c1ccccn1)C(=O)NC1CCCCC1 (configuration not stated),105%
9,CCn1c(/C=C/c2ccc([N+](=O)[O-])o2)nc2ccccc2c1=O,2.45% (active)
10,Cc1ccc(Cl)cc1N1CCN(C(=O)c2cccc3c(=O)c(C)c(-c4ccccc4)oc23)CC1,1.24% (active)
11,COCCCNC(=O)Cn1cc(/C=C(\C#N)C(=O)N2CCN(c3ccccc3)CC2)c2ccccc21,86.2%
12,COCCNc1nc(N)c([N+](=O)[O-])c(NCCO)n1,100%
13,CCOC(=O)c1ccccc1NS(=O)(=O)c1ccc(OC)cc1,15.6%
14,COc1cc(NC(=O)COC(=O)CSc2ccc3ccccc3c2)c(C)cc1[N+](=O)[O-],96.9%
15,COc1ccccc1/C=N\Nc1cc(C)nc(-n2nc(C)cc2C)n1,2.6% (active)
16,O=C(Cc1ccccc1)NNS(=O)(=O)c1ccc([N+](=O)[O-])cc1,101%
17,Cc1cc(C)c2nc(SCCC#N)nc(C)c2c1,109%
18,COc1cccc(/C=N\NC(=O)C2=NNC(=O)C2C)c1O (configuration not stated),48.4%
19,COC(=O)c1c(NC(=O)CN2CCN(S(=O)(=O)c3ccccc3[N+](=O)[O-])CC2)sc2c1CCC(C)C2 (configuration not stated),93.5%
20,O=[N+]([O-])c1cccc(S(=O)(=O)N2CCCCCC2)c1,86.5%
21,Cn1c(C(=O)NCCN2CCc3ccccc3C2)cc2c(=O)[nH]c3ccccc3c21,75.8%
22,Nc1nc(NCCCN2CCOCC2)nc(Nc2ccccc2)c1[N+](=O)[O-],63.9%
23,CC(C)(C)C1CCC(OC(=O)CCC(=O)Nc2ccccc2)CC1 (configuration not stated),87%

row,SMILES,viability
1,S=C(NCc1ccc(Cl)cc1)NC12CC3CC(CC(C3)C1)C2,2.95% (active)
2,COc1ccc(C2CC(c3ccccc3)=NN2C(=O)c2ccc(Cl)c([N+](=O)[O-])c2)cc1 (configuration not stated),10.4%
3,CCCSc1nc2[nH]ncc2c(=O)[nH]1,90.6%
4,CC(C)(C)c1ccc(C(=O)CSc2ncn[nH]2)cc1,94.8%
5,S=C(NCc1ccc(Cl)cc1)NC1CCCCC1,77.6%
6,CCN(CC)CCn1c(/N=C/c2cc(Br)ccc2O)nc2ccccc21,94%
7,CCCC(NS(=O)(=O)c1ccc(OC)cc1)C(=O)O (configuration not stated),91.3%
8,COC(=O)C(NC(=O)c1ccc(OC)cc1)(Nc1ncc(S(=O)(=O)c2ccc([N+](=O)[O-])cc2)s1)C(F)(F)F (configuration not stated),72.2%
9,Cc1cc(C(=O)COC(=O)CNC(=O)c2ccc(F)cc2)c(C)n1Cc1ccco1,96.4%
10,CCOc1ccc2nc(Nc3nc4ccc(NC(C)=O)cc4s3)sc2c1,90.5%
11,CCCCc1nc(NCc2ccccc2)c(C#N)c2c1CCCC2,82.1%
12,c1ccc(-c2cc3c(NCC4COc5ccccc5O4)ncnc3s2)cc1 (configuration not stated),42.1%
13,N#C/C(=C(/O)COC(=O)COc1ccc(Cl)cc1)c1nc2ccccc2[nH]1,5.27%
14,c1ccc2c(c1)CSc1sccc1C2=C1CCNCC1,4.26%
15,CCn1c(=O)cc(SCC(=O)NCCC2=CCCCC2)c2ccccc21,91.3%
16,O=C(CC(=O)Nc1ccc(Cl)c(Cl)c1)N/N=C/c1ccc(O)cc1,86.7%
17,O=C(c1cccc2ccccc12)N1CCN(c2ccccc2F)CC1,90.8%
18,N=C1C(=O)OCC1c1ccccc1NC(=O)CN1CCCCC1 (configuration not stated),83.9%
19,O=C(CC(=O)N/N=C\c1cccc(Cl)c1Cl)NCc1ccccc1,90.4%
20,CC(Nc1nc(N2CCCC2)nc2ccccc12)c1ccccc1 (configuration not stated),2.77% (active)
21,CCC(=O)/C=C1\Sc2ccccc2N1CC,95.3%
22,COc1cccc2c1CCC(NC(C)=O)C2=O (configuration not stated),86%
23,Cc1ccc(C)c(NC(CC(=O)c2ccccc2)C(=O)OCC(=O)c2cccs2)c1 (configuration not stated),85%
